SMILES strings stand for the structures. Where a structure was tested more than once in an assay, its records may differ in their call. The source made the active and inactive calls. The calls were made as follows: active = hit-call score of the fitted dose curve at least 0.9, where 1 is the maximum; inactive = score below 0.9.

The nature of test [1]: ATG_GRE_CIS: Attagene CIS-FACTORIAL HepG2 Assay for human Glucocorticoid Response Elements (GRE) (AID 2282947). The note with it: HepG2 GRE cis-reporter, Attagene multiplex mRNA; actives raise or lower the signal. A digest of the protocol:
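Reporter transcripts read by RT-PCR with capillary electrophoresis fluorescence after a 24 h chemical exposure of HepG2 cells transiently transfected with multiple cis-element reporter units. Gain or loss fitted against DMSO.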

Test [2] can be described thus: ATG_ISRE_CIS: Attagene CIS-FACTORIAL HepG2 Assay for human Interferon Regulatory Factor 1 (IRF1) binding to an Interferon-Stimulated Response Element (ISRE) (AID 2282948). As to conditions: HepG2 ISRE cis-reporter (Attagene), mRNA transcription readout; actives raise or lower the signal. A digest of the protocol: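 Endogenous transcription factor activity read as reporter transcript abundance via RT-PCR and capillary electrophoresis. HepG2 cells transiently transfected, 24 h chemical exposure. Gain or loss fitted against DMSO baseline.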

Test [3] in a line: ATG_M_32_CIS: Attagene CIS-FACTORIAL HepG2 Assay for M32 Transcription Factor (Internal Marker) (AID 2282949).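 Also: background control marker of the multiplexed CIS panel rather than a real target.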 The note with it: HepG2 Attagene cis-factorial M32 reporter, mRNA; actives raise or lower the signal. A digest of the protocol: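 HepG2 human liver cells transiently transfected with cis-promoter-driven multiple reporter transcription units, dosed 24 h. Reporter mRNA quantified by RT-PCR, FAM-labelled primer extension, HpaI digest and capillary electrophoresis; bidirectional fit versus DMSO baseline.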

A short description of test [4]: ATG_M_06_CIS: Attagene CIS-FACTORIAL HepG2 Assay for M06 Transcription Factor (Internal Marker) (AID 2282950). As to conditions: HepG2 Attagene CIS-FACTORIAL M06 internal marker reporter; actives raise or lower the signal. A digest of the protocol: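 Measured 24 h post-dosing in transiently transfected HepG2 cells, this internal-marker endpoint reports reporter mRNA via RT-PCR with fluorescent primer extension and capillary electrophoresis. DMSO served as negative control and baseline for bidirectional fitting.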

Test [5] deals with Hypoxia-inducible factor 1-alpha (Homo sapiens) (UniProt Q16665). Put plainly: ATG_HIF1a_CIS: Attagene CIS-FACTORIAL HepG2 Assay for human Hypoxia Inducible Factor 1 (HIF1A) (AID 2282951). As to conditions: HepG2 Attagene cis-factorial HIF1a reporter transcription; actives raise or lower the signal. The gist of the method:
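Dosed 24 h, transfected HepG2 cells yielded total RNA whose reporter transcripts were RT-PCR-amplified and sized by capillary electrophoresis using fluorescent labelling; DMSO defined baseline, with gain and loss of signal both fitted.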

In test [6] the target is Hepatocyte nuclear factor 6 (Homo sapiens) (UniProt Q9UBC0). Put plainly: ATG_HNF6_CIS: Attagene CIS-FACTORIAL HepG2 Assay for human Hepatocyte Nuclear Factor 6 (HNF6) (AID 2282952). The note with it: HepG2 Attagene cis-factorial HNF6 reporter transcription; actives raise or lower the signal. A digest of the protocol:
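Endogenous transcription factor activity in human HepG2 liver cells was captured through cis-regulated reporter constructs. After 24 h treatment, reporter mRNA was measured by RT-PCR with capillary electrophoresis, and activity was fitted in both directions relative to DMSO.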

Test [7] can be described thus: ATG_MRE_CIS: Attagene CIS-FACTORIAL HepG2 Assay for human Metal Responsive Element (MRE) (AID 2282954). The note with it: HepG2 MRE cis-reporter transcription, Attagene multiplex; actives raise or lower the signal. The gist of the method: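 Endogenous MRE-dependent transcription read as reporter mRNA in transiently transfected human HepG2 cells at 24 h. RNA reverse-transcribed, PCR-amplified, labelled and resolved by capillary electrophoresis; gain or loss relative to DMSO.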

Test [8] deals with Paired box protein Pax-6 (Homo sapiens) (UniProt P26367). The test is described as follows: ATG_Pax6_CIS: Attagene CIS-FACTORIAL HepG2 Assay for human Paired Box 6 (PAX6) (AID 2282956). The note with it: HepG2 CIS-FACTORIAL PAX6 reporter transcription, RNA readout; actives raise or lower the signal. The gist of the method: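 Read-out is reporter transcript level, measured by RT-PCR with fluorescent primer extension and capillary electrophoresis after 24 h dosing of transfected HepG2 cells. Activity in either direction fitted relative to DMSO control.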
Sequence of Paired box protein Pax-6 (Homo sapiens) (P26367 whole entry, looked up): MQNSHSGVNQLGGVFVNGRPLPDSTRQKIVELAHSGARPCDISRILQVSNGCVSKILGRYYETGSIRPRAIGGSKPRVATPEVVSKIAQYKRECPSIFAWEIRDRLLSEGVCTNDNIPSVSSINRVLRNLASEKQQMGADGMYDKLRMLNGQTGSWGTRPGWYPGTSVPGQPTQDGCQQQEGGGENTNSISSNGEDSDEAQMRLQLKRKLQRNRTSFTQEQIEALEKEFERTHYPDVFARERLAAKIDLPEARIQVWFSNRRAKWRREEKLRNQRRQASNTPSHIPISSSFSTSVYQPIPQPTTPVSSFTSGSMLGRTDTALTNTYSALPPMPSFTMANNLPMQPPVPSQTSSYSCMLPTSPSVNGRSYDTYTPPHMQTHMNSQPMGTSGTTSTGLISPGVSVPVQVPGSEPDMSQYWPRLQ

A short description of test [9]: ATG_PXRE_CIS: Attagene CIS-FACTORIAL HepG2 Assay for human Pregnane X Receptor Element (PXRE) (AID 2282957). The note with it: HepG2 Attagene CIS-FACTORIAL PXRE reporter, mRNA; actives raise or lower the signal. A digest of the protocol:
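Endogenous transcription factor activity in HepG2 was gauged through induction of reporter mRNA driven by a cis-regulating promoter element, sampled 24 h post-treatment. Activity was fitted in both directions against DMSO negative control.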

A short description of test [10]: ATG_PPRE_CIS: Attagene CIS-FACTORIAL HepG2 Assay for human Peroxisome Proliferator-activated Response Element (PPRE) (AID 2282958). As to conditions: HepG2 PPRE cis-element reporter, Attagene transcription factor profiling; actives raise or lower the signal. The gist of the method:
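Measured endpoint: PPRE-controlled reporter mRNA, detected by RT-PCR and capillary electrophoresis fluorescence, from transiently transfected HepG2 cells 24 h after dosing. Curves fitted in both directions using DMSO baseline.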

Test [11] can be described thus: ATG_RORE_CIS: Attagene CIS-FACTORIAL HepG2 Assay for human RAR-related Orphan Receptor Element (RORE) (AID 2282959). The note with it: HepG2 Attagene cis-factorial RORE reporter, mRNA; actives raise or lower the signal. The gist of the method: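 Transiently transfected HepG2 reporter cells were treated 24 h. Reporter transcripts were detected by RT-PCR and capillary electrophoresis, with bidirectional fitting against DMSO.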

Test [12] in a line: ATG_Sox_CIS: Attagene CIS-FACTORIAL HepG2 Assay for human SRY-box transcription factor (SOX) (AID 2282960). The note with it: HepG2 Attagene cis-factorial SOX reporter, mRNA; actives raise or lower the signal. The gist of the method:
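Gain- or loss-of-signal endpoint, fitted bidirectionally with DMSO as negative control. Based on reporter mRNA from transfected HepG2 cells harvested 24 h post-treatment and quantified via RT-PCR and capillary electrophoresis.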

The target of test [13] is Transcription factor Sp1 (Homo sapiens) (UniProt P08047). The test is described as follows: ATG_Sp1_CIS: Attagene CIS-FACTORIAL HepG2 Assay for human Specificity Protein 1 (Sp1) (AID 2282961). As to conditions: HepG2 Sp1 cis-reporter transcription, actives raise or lower the signal. The gist of the method: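 Endpoint reflects endogenous Sp1 transcriptional activity, not an exogenous fusion protein: HepG2 cells with transfected cis-regulated reporters, 24 h dosing, RT-PCR/capillary electrophoresis mRNA read-out, DMSO-normalised bidirectional fit.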
Sequence of Transcription factor Sp1 (Homo sapiens) (P08047 whole entry, looked up, the tested form may be a part): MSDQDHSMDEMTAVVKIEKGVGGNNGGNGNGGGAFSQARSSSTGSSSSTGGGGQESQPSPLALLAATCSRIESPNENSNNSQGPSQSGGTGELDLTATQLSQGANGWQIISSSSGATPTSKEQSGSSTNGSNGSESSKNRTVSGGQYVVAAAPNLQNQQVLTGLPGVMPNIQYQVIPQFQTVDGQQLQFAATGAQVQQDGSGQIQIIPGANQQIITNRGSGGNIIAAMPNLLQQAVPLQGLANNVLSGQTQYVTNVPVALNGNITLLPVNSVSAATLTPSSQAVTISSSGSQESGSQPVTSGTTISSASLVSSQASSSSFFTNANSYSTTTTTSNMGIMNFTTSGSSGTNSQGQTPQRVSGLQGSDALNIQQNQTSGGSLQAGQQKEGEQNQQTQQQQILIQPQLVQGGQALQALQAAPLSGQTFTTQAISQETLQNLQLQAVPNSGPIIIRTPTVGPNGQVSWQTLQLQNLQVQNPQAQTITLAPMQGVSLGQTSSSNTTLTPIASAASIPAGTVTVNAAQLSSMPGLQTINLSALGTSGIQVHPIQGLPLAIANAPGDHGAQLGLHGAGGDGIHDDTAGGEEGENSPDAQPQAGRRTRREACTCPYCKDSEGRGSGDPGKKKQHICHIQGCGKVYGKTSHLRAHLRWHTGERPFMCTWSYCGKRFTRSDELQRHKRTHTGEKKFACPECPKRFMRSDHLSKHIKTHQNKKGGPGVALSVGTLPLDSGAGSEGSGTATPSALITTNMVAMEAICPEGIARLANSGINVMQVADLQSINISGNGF

A short description of test [14]: ATG_SREBP_CIS: Attagene CIS-FACTORIAL HepG2 Assay for human Sterol Regulatory Element Binding (SREBP) (AID 2282962). As to conditions: HepG2 Attagene cis-factorial SREBP reporter, mRNA; actives raise or lower the signal. The gist of the method:
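Endogenous SREBP activity read as cis-element-driven reporter transcript in transiently transfected HepG2, 24 h post-dosing; quantified via RT-PCR plus capillary electrophoresis of fluorescent fragments. Gain or loss of signal fitted relative to DMSO baseline.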

Test [15] deals with Signal transducer and activator of transcription 3 (Homo sapiens) (UniProt P40763). Put plainly: ATG_STAT3_CIS: Attagene CIS-FACTORIAL HepG2 Assay for human Signal Transducer and Activator of Transcription 3 (STAT3) (AID 2282963). As to conditions: HepG2, Attagene cis-factorial STAT3 reporter transcription; actives raise or lower the signal. The gist of the method: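 Readout is reporter transcript quantified by RT-PCR and capillary electrophoresis, with 6-FAM primer extension and HpaI digestion. Total RNA is taken 24 h after dosing transiently transfected HepG2 carrying cis-regulated reporter units. Bidirectional fit against DMSO.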
Sequence of Signal transducer and activator of transcription 3 (Homo sapiens) (P40763 whole entry, looked up): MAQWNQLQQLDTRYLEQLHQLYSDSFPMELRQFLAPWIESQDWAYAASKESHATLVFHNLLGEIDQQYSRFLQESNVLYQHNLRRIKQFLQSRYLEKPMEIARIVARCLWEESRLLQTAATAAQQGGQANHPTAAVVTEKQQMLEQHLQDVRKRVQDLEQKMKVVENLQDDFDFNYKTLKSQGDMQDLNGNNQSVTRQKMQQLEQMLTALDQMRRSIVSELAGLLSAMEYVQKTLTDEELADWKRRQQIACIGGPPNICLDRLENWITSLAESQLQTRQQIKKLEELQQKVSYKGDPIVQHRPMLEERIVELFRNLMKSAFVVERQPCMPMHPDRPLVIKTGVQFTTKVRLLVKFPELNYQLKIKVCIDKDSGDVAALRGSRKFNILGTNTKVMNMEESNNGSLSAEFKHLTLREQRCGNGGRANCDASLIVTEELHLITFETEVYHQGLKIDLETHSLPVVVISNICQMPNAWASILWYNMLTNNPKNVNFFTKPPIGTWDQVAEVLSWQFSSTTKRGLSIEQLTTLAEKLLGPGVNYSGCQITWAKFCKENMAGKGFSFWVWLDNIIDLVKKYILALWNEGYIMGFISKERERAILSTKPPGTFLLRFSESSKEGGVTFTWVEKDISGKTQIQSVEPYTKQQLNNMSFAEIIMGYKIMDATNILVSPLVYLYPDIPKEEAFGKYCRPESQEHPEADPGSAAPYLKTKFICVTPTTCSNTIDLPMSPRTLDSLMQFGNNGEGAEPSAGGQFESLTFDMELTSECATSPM

A short description of test [16]: ATG_TA_CIS: Attagene CIS-FACTORIAL HepG2 Assay for human TA Basal Promoter (AID 2282964). The note with it: HepG2 Attagene CIS-factorial TA basal promoter reporter; actives raise or lower the signal. The gist of the method:
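Cis-factorial format in HepG2: reporters report endogenous factors, not chimeric Gal4 fusions. After 24 h treatment, reporter transcripts were measured by RT-PCR-capillary electrophoresis fluorescence, analysed bidirectionally versus DMSO.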

Test [17] has as its target Bile acid receptor (Homo sapiens) (UniProt Q96RI1). The test is described as follows: ATG_IR1_CIS: Attagene CIS-FACTORIAL HepG2 Assay for human Nuclear Receptor Subfamily 1 Group H Member 4 (NR1H4), IR1 submotif (AID 2282946). As to conditions: IR1 reporter transcription, actives raise or lower the signal. A digest of the protocol: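 HepG2 cells transiently transfected with multiplexed cis-element reporter units read endogenous transcription factor activity. After 24 h compound exposure, reporter mRNA was quantified by RT-PCR, fluorescent labelling, HpaI digestion and capillary electrophoresis; bidirectional fitting versus DMSO baseline.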

For test [18], the target named is Heat shock factor protein 1 (Homo sapiens) (UniProt Q00613). Put plainly: ATG_HSE_CIS: Attagene CIS-FACTORIAL HepG2 Assay for human Heat Shock Transcription Factor 1 (HSE) (AID 2282953). The note with it: HepG2 HSE cis-reporter, Attagene RNA transcription; actives raise or lower the signal. A digest of the protocol:
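Reporter mRNA induction in HepG2 is measured 24 h after dosing, using transiently transfected multiplexed cis-regulated reporter units. Signal comes from capillary electrophoresis of labelled RT-PCR products, with DMSO as negative control.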

Test [19] in a line: ATG_PBREM_CIS: Attagene CIS-FACTORIAL HepG2 Assay for human Phenobarbital-responsive Enhancer Module (PBREM) (AID 2282955). The note with it: HepG2 PBREM cis-reporter, Attagene multiplexed transcription; actives raise or lower the signal. The gist of the method:
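Transfected liver-derived HepG2 cells exposed 24 h; PBREM reporter transcript quantified via RT-PCR and capillary electrophoresis, with activity in either direction referenced to DMSO.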

Sequence of Hypoxia-inducible factor 1-alpha (Homo sapiens) (Q16665 whole entry, looked up): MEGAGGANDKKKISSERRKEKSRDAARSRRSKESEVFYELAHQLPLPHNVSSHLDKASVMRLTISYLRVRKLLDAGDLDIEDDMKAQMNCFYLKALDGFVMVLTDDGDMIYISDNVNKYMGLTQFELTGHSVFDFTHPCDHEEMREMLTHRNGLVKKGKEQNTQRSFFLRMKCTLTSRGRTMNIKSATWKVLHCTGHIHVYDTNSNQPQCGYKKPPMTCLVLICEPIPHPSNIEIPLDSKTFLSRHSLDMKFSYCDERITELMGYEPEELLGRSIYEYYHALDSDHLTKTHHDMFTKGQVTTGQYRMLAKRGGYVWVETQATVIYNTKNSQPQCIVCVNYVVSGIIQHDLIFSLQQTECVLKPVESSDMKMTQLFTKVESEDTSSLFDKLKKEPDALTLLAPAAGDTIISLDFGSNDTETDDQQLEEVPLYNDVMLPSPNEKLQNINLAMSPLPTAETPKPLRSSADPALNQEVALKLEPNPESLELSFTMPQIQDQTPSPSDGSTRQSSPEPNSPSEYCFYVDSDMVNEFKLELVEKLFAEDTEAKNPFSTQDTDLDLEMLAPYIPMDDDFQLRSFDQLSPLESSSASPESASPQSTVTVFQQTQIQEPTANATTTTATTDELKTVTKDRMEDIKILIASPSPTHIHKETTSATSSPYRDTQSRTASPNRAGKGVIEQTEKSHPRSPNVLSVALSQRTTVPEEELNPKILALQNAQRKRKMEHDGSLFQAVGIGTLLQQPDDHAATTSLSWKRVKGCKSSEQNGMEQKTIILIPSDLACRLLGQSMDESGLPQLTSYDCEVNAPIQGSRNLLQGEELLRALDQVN
Sequence of Hepatocyte nuclear factor 6 (Homo sapiens) (Q9UBC0 whole entry, looked up): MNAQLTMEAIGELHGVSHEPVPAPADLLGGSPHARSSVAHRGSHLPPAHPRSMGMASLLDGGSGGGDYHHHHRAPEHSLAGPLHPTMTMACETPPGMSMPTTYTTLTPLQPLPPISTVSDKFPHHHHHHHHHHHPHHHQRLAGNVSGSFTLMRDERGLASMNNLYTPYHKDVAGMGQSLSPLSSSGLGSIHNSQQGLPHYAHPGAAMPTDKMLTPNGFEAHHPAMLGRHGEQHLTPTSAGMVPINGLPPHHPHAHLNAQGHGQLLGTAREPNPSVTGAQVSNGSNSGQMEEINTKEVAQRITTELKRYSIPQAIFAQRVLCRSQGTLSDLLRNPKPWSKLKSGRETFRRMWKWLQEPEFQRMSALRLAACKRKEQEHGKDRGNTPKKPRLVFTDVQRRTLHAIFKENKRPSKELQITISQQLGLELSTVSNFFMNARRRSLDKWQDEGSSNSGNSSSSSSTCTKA
Sequence of Heat shock factor protein 1 (Homo sapiens) (Q00613 whole entry, looked up): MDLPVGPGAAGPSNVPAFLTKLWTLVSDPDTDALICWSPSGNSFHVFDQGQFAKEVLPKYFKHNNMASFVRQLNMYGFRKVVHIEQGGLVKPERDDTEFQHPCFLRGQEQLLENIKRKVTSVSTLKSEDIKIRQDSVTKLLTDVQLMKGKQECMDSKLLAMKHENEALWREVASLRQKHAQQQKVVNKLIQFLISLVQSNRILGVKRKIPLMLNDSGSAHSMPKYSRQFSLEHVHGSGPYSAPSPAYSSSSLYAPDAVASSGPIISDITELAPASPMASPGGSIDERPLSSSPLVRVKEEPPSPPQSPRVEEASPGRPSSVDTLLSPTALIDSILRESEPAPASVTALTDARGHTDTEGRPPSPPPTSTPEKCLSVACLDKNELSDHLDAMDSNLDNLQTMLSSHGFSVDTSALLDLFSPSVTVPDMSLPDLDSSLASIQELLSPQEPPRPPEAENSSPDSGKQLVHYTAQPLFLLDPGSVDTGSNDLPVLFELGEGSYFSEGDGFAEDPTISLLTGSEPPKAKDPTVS
Sequence of Bile acid receptor (Homo sapiens) (Q96RI1 whole entry, looked up): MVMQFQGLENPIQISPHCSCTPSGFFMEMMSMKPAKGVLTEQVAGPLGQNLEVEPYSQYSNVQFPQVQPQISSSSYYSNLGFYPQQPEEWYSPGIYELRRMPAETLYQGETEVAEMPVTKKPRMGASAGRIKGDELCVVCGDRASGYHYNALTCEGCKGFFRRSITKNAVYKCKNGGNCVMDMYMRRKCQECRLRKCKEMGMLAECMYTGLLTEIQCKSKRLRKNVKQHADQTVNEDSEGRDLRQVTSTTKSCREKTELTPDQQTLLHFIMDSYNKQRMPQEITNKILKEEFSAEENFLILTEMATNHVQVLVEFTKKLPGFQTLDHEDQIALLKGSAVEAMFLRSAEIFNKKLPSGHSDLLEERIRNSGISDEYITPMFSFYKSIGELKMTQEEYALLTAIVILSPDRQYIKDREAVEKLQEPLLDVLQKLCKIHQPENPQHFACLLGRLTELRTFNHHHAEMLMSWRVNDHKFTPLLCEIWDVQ

In the case of `C#C[C@]1(O)CC[C@H]2[C@@H]3CCC4=CC(=O)CC[C@@H]4[C@H]3CC[C@@]21CC`, the compound was called inactive in test [1], in test [2], in test [3], in test [4], in test [5] and in test [6]. Further, the compound was classed as inactive in test [7], in [8], in [10], in [11], in [12] and in test [13]. The compound was classed as inactive in test [14], in test [15] and in test [16]. The figures for the AC50 in test [5] and in test [9] were 3.15 µM (active) and 5.07 µM (active) [middle of 5 runs], respectively.
For `CC(C)(C)[C@@H](O)[C@@H](Cc1ccc(Cl)cc1)n1cncn1`, the AC50 in test [17] was 41.3 µM (active); in [1] it was 90.9 µM (active); in test [9], 13.5 µM (active). In addition, the result in [2], in [3], in test [4], in test [5], in [6] and in test [18] was inactive. Also, the compound was classed as inactive in test [7], in test [8], in [10], in test [11], in test [12] and in [13]. In addition, the compound was classed as inactive in test [14], in test [15] and in test [16].
For `CSC(=O)c1cccc2nnsc12`, the result in test [1], in [2], in [3], in [4], in test [5] and in [6] was inactive. Also, the result in test [18], in [7], in [19], in test [8], in test [10] and in test [11] was inactive. For the same compound, the outcome in [12], in [13], in test [14], in test [15] and in test [16] was inactive. The AC50 in [9] is 49.4 µM (active).
Consider `CCOC(=O)COc1cc(-n2ncc(C(F)(F)F)c(C)c2=O)c(F)cc1Cl`, for which the outcome in test [1], in test [2], in test [3], in [4], in test [5] and in [6] was inactive. Moreover, the outcome in test [18], in [7], in [19], in test [8], in test [10] and in [11] was inactive. Besides, the compound was called inactive in test [12], in test [13], in [14], in [15] and in test [16]. For the same compound, the AC50 in test [9] is 28.5 µM (active).

The values above are taken from PubChem BioAssay (EPA / NIEHS).
